Only some compounds are listed: those with a hit (about 0.92% of all), similar ones and a draw of the others.
CIT2-GFP yeast: modulators of CIT2-GFP expression in yeast, primary screen, S. cerevisiae, GFP fusion, multiplex flow cytometry, MLPCN library; GFP response vs DMSO, % at 10 µM; hit rate 0.065% among 320,000; AID 2029, 2009; S. cerevisiae CIT2-GFP strain, 3 h; 100 means same as DMSO wells;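 active = GFP response relative to DMSO above a set limit, near the screen mean plus 3 SD, cut at about 150% in these data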;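 also: ratio of well median GFP fluorescence to mean of DMSO wells on the plate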
RPL19A TOR yeast: RPL19A-GFP expression modulators in yeast, primary screen, cell-based, S. cerevisiae, multiplex flow cytometry, MLPCN | S. cerevisiae RPL19A-GFP strain, 3 h; hits give low values | percent response vs DMSO, % at 10 µM | hit rate 0.3% among 330,000 | AID 2025, 2009;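 active = percent response vs DMSO below 50%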;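 also: median channel GFP fluorescence of the barcoded RPL19A-GFP strain; lower means less RPL19A-GFP as with rapamycin TOR inhibition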
AGP1 TOR yeast: modulators of AGP1-GFP expression in yeast TOR pathway, primary screen, cell-based, multiplex flow cytometry, S. cerevisiae, MLPCN library; 3 h; GFP as percent of DMSO wells; AID 2066, 2009; hit rate 0.02% among 320,000; GFP response vs DMSO, % at 10 µM;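 active = GFP response relative to DMSO above a set limit, near screen average plus 3 SD, cut at about 150% in these data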;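 also: median GFP channel fluorescence of the gated AGP1 strain per well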
MEP2 TOR yeast: modulators of MEP2-GFP levels in yeast, primary screen, S. cerevisiae, multiplex flow cytometry, MLPCN library. GFP response vs DMSO, % at 10 µM. S. cerevisiae MEP2-GFP strain, 3 h; 100% = DMSO control level. hit rate 0.51% among 330,000. AID 2016, 2009;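 active = GFP response versus DMSO above a set limit, roughly screen mean plus 3 SD, cut at about 180% in these data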;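 also: median GFP fluorescence of the barcode-gated MEP2-GFP cells per well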
LAP4 TOR yeast: modulators of LAP4-GFP expression in yeast, primary screen, S. cerevisiae, multiplex flow cytometry, MLPCN library; 3 h; median GFP as percent of DMSO wells; GFP response vs DMSO, % at 10 µM; hit rate 0.34% among 320,000;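 active = GFP response vs DMSO above a set limit, about the screen mean plus 3 SD, cut at about 150% in these data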
LAP4 cherry2: LAP4-GFP expression modulators in yeast, confirmation, cell-based, second cherry pick, flow cytometry; shares compounds with LAP4 TOR yeast; S. cerevisiae LAP4-GFP strain, 3 h; GFP response vs DMSO, % at 10 µM; hit rate 20% among 590;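 active = GFP signal as percent of the solvent control above about 150%, meaning raised reporter expression, limit read from the data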
MEP2 cherry2: modulators of MEP2-GFP levels in yeast, confirmation, S. cerevisiae, flow cytometry GFP, second cherry picks; shares compounds with LAP4 TOR yeast; S. cerevisiae MEP2-GFP strain, 3 h; GFP response vs DMSO, % at 10 µM; hit rate 10% among 590;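 active = GFP signal above 150% of the solvent control wells, that is a rise of more than half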;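 also: median channel GFP fluorescence of all gated yeast cells per well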
RPL19A-GFP pick2: RPL19A-GFP modulators in TOR pathway yeast, confirmation, cell-based, S. cerevisiae, flow cytometry, second cherry pick; shares compounds with LAP4 TOR yeast; S. cerevisiae RPL19A-GFP strain, 3 h; hits give low values; 100% means same as DMSO wells; hit rate 3% among 590; GFP response vs DMSO, % at 10 µM; AID 2623, 2010;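 active = under 65% GFP response relative to DMSO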;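 also: median GFP channel fluorescence per well over the all cells gate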
CIT2 GFP CP2: modulators of CIT2-GFP expression in yeast, confirmation, flow cytometry, second cherry pick, single plex; hit rate 8% among 590; shares compounds with LAP4 TOR yeast; S. cerevisiae CIT2-GFP strain, 3 h; DMSO control wells read 100%; GFP response vs DMSO, % at 10 µM;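 active = GFP response vs DMSO above about 150%, limit read from the data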;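 also: median green fluorescence per well over all gated yeast cells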
AGP1-GFP pick2: AGP1-GFP expression modulators, hit retest, confirmation, cell-based, flow cytometry, S. cerevisiae, cherry pick set 2. S. cerevisiae AGP1-GFP strain, 3 h. 590 tested, under 10 active. AID 2643, 2010. percent response vs DMSO, % at 10 µM. shares compounds with LAP4 TOR yeast;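 active = over 150 percent of DMSO response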;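 also: median GFP channel fluorescence over all cells without mother daughter split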
s288c autofluor: compound autofluorescence in yeast s288c, dose response, artefact control for yeast TOR pathway GFP screen, s288c strain. shares compounds with LAP4 TOR yeast. S. cerevisiae s288c, 520 nm autofluorescence, flow cytometry, 3 h; hits give high values; zero means same as solvent-only cells. fluorescence change (kMESF span) at 33 µM. 610 tested, under 10 active;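 active = fluorescence span over the dose series, or activity score, above about 33, limit read from the data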
s288c autofl DR: autofluorescence of compounds in yeast s288c, dose response, artefact control for yeast TOR pathway GFP screen, primary hits, KU SAR, s288c parental | 110 tested, under 10 active | AID 488829, 2010 | S. cerevisiae s288c parental, compound autofluorescence, flow cytometry, 3 h | fluorescence change (span) at 33 µM | shares compounds with LAP4 TOR yeast;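 active = fluorescence change span, or the activity score built from it, above 25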
TORC1 bypass gr: wild-type yeast growth inhibition sparing TORC1 bypass cells, mechanism study for yeast TOR pathway GFP screen, BY4741 wild type, TORC1 bypass strain | S. cerevisiae BY4741 spot growth rating, 48-72 h; hits give low values | growth rating (0-3) at 30 µM | shares compounds with LAP4 TOR yeast | 120 tested, under 10 active | AID 504456, 2011;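 active = growth rating at most 1 for wild type yeast while the TORC1 bypass strain still grows fully, rated 3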
Each line names hits and unclear results; the compound was inactive in the other large screens (follow-up assays come after a bar, where shown).

Fc1ccc(Cc2nnc(-c3cccs3)o2)cc1	none
CC(NC(=O)c1ccccc1F)C12CC3CC(CC(C3)C1)C2 (stereo unspecified)	LAP4 TOR yeast 158 | LAP4 cherry2 inactive | MEP2 cherry2 inactive | RPL19A-GFP pick2 inactive | CIT2 GFP CP2 inactive | AGP1-GFP pick2 inactive
Cc1nnc(SCC(=O)NCc2ccco2)[nH]c1=O	none
COc1cc2cnc(-c3ccccc3F)cc2cc1OC	none
CC(=O)NC(c1cc(Cl)c2cccnc2c1O)C(C)C (stereo unspecified)	none
CCOC(=O)c1c(C)[nH]c(C(=O)COC(=O)c2[nH]c(C)c(C(C)=O)c2C)c1C	none
N/C(Cc1ccc(Cl)cc1)=N\OC(=O)c1ccccc1	LAP4 TOR yeast 192 | LAP4 cherry2 218 | MEP2 cherry2 166 | RPL19A-GFP pick2 inactive | CIT2 GFP CP2 225 | AGP1-GFP pick2 inactive | s288c autofluor inactive
CC(C)CN(C(=O)c1cccc(Cl)c1)c1c(N)n(Cc2ccccc2)c(=O)[nH]c1=O	none
O=C(CNC(=O)c1ccc2c(=O)n3c(nc2c1)CCC3)Nc1ccc(F)c(F)c1	none
O=C(COc1ccc(F)cc1Cl)Nc1nc(-c2ccccn2)cs1	LAP4 TOR yeast 171 | s288c autofluor inactive | s288c autofl DR inactive | TORC1 bypass gr inactive
CC(=O)CSc1ncnc2c1cnn2-c1ccccc1	CIT2-GFP yeast 203, MEP2 TOR yeast 183 | s288c autofluor inactive
Cc1ccc2c(nc3s/c(=C\c4ccc(-c5ccccc5C(=O)O)o4)c(=O)n32)c1C	MEP2 TOR yeast 184 | s288c autofluor inactive

Screening data from PubChem BioAssay.
